Most compounds without a hit are left out; they make up all but 2.6% or so of the library.
Cruzain inh Det: cruzain (T. cruzi) inhibition with detergent | Potency, µM, for inactives: max response, negative = inhibition, usual class: inhibitors | 0.43% of 200,000 active | AID 1478 | P25779 | purified cruzain, Z-FR-AMC fluorescence, 0.01% Triton;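 further: plate controls were neutral wells for no effect and buffer without enzyme for full effect; nearly all actives have a fitted effect of over 40% in size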
Target sequence (P25779 123-467 limits assumed): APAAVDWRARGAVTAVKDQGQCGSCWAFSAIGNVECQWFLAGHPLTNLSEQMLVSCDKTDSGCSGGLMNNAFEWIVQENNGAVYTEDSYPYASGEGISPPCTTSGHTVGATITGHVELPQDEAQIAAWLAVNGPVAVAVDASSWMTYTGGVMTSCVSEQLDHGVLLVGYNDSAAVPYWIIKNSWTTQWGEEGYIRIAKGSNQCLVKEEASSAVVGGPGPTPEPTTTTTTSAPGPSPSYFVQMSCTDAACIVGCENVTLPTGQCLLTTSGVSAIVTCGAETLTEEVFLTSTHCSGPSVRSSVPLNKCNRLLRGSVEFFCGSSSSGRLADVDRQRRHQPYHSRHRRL
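Read-out: AMC fluorescence (360 nm excitation, 450 nm emission), four reads over 2 min, first-to-third difference used. Conditions: cruzain 1.5 nM, Z-FR-AMC 2 uM, pH 5.5 acetate, 5 mM DTT, 0.01% Triton X-100.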
Cruzain inh noDet: inhibitors of Trypanosoma cruzi cruzain without detergent. AID 1476. Potency, µM, inactives show max response, negative = inhibition, usual class: inhibitors. purified cruzain, Z-FR-AMC fluorescence, no detergent. 2.3% of 200,000 active. P25779;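 further: plate controls were enzyme without inhibitor for no effect and buffer without enzyme for full effect; nearly all actives have a fitted effect of over 40% in size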
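Detergent-free condition (0.00005% Triton X-100) in acetate buffer pH 5.5 with DTT. 1.5 nM enzyme and compound were pre-mixed 15 min, then 2 uM Z-FR-AMC substrate added; reaction progress from fluorescence change between first and third reads (60 s).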
The depositor's hits bear a star; u = inconclusive; ! = not active in a repeat. The call rests on the fitted dose curve; in most records, active means well fitted curve in the direction sought with a large enough effect; inconclusive means small, poorly fitted or top-dose-only effect, or another doubt; inactive means no such curve, though single readings can be large; an effect the other way counts as inactive or inconclusive. Potency means the concentration at half of the fitted maximal effect.

SMILES	Cruzain inh Det	Cruzain inh noDet
Cc1ccc(C2(c3ccc(C)cc3)CC2C(=O)Nc2ccc([N+](=O)[O-])cc2O)cc1 (stereo not given)	-12.8%	u
NC(N)=NC(N)=Nc1ccc(C(=O)O)cc1	2.2%	4.2%
O=S(=O)(NCCO)c1cc[c]([Sb])cc1	0.8%	-7.0%
O=C(Nc1ccc(Cl)cc1)[C@@H]1[C@@H]2C(=O)N(c3ccc(Cl)cc3Cl)C(=O)[C@@H]2[C@H]2C=CC=NN21	-5.3%	15.8µM*
O=C(Nc1cccnc1Cl)c1cc(-c2ccco2)on1	5.2%	3.4%
COc1ccc(C2=C(C)C(=O)N(Cc3ccc(C(=O)Nc4cccc(F)c4)cc3)S2(=O)=O)cc1	-15.9%	u
COc1ccc(NC(=O)c2ccc(CNc3c(NC4CCCCC4)c(=O)c3=O)cc2)c(OC)c1	0.0%	u
CS(=O)(=O)Nc1ccc(Nc2c3ccccc3nc3ccccc23)cc1	-0.2%	-6.8%
CCc1c(C)c2cc3c(c(C)c2oc1=O)OCN(CCc1ccccc1F)C3	-5.7%	-3.4%
COc1cc(C/C=C\c2ccccc2)c(OC)cc1O	-6.0%	1.0%
COc1cc(-c2ccc(N=Nc3ccc4c(S(=O)(=O)O)cc(S(=O)(=O)O)c(N)c4c3O)c(OC)c2)ccc1N=Nc1ccc2c(S(=O)(=O)O)cc(S(=O)(=O)O)c(N)c2c1O	25.1µM*!	u
Cc1cc(NC(=O)COC(=O)c2oc3c(Cl)cccc3c2C)no1	4.1%	12.6µM*
Cc1ccc(C)c(NC(=O)Cn2c(-c3nonc3N)nc3ccccc32)c1	-1.4%	3.2%
Cc1cc(C)cc(-c2cc3c(c(-c4c(O)c(-c5cc(C)cc(C)c5)cc5c4CCCC5)c2O)CCCC3)c1	0.6%	15.8µM*
Cc1nc(SCC(=O)Nc2ccc3c(c2)OCO3)c(C#N)c2c1CCCC2	-0.5%	-9.1%
CNc1nc(N/N=C/c2ccc([N+](=O)[O-])cc2)nc(Nc2ccccc2)n1	-11.1%	-0.2%
CNC1=C(Br)C(=O)c2ccncc2C1=O	-5.7%	-9.8%
COC(=O)c1cc2oc(C)cc2n1CC(=O)Nc1ccc(C(C)C)cc1	-9.3%	-22.0%
CN(C)c1nc2c(Br)c(Br)c(Br)c(Br)c2[nH]1	-15.9%	-5.1%
C=CCC(C)(O)C(=O)OCC (stereo not given)	3.6%	2.1%
CCOC(=O)c1c(NC(=O)CN2C(=O)c3ccccc3C2=O)sc(Cc2ccc3c(c2)OCO3)c1C	-1.0%	10µM*
COCCCNC(=O)c1c(NC(=O)Cc2coc3cc(C)ccc23)sc2c1CCCC2	-7.6%	6.2%
Nn1c(SCC(=O)Nc2ccccc2F)nc2ccccc2c1=O	-1.6%	-4.7%
Cn1nnnc1Sc1ncnc2scc(-c3ccccc3)c12	3.3%	15.8µM*
Cc1ccc(-c2nnc(Nc3cccc(C(F)(F)F)c3)c3ccccc23)cc1S(=O)(=O)N1CCOCC1	-3.3%	2.3%
SMILES	Cruzain inh Det	Cruzain inh noDet
O=C(N/N=C/c1ccccc1)c1ccc(CN2C(=O)c3cccc4cccc2c34)cc1	-1.7%	-68.1%
CCOc1ccc(-c2nnc(SCC(=O)Nc3ccc(C)cc3Cl)o2)cc1	28.2µM*	u
O=C(CSc1oc(-c2ccccc2)nc1S(=O)(=O)c1ccc(Cl)cc1)c1ccccc1	-7.9%	u
O=C(Nc1nc(-c2ccc(Cl)s2)cs1)c1cccs1	-8.3%	u
O=C(CSc1nc2ccccc2s1)N1CCCCC1	-2.9%	-5.7%
Cc1ccc(OC/C(O)=C(\C#N)c2nc3ccccc3s2)cc1	-2.9%	20µM*
CCOC(=O)c1sc(NCc2ccco2)c(-c2nc3ccccc3s2)c1N	-5.7%	u
Cc1ccc(CNc2ccc3c(c2)OCO3)cc1	-2.8%	25.1µM*
Cc1nnc(NC(=O)Nc2cccc(Cl)c2)s1	0.9%	-0.5%
CC(C)(C)c1nnc(NC(=O)c2cc(-c3ccccc3)nc3ccccc23)s1	-3.2%	-27.8%
COC(=O)c1c(NC(=O)CSc2nc3ccccc3c(=O)n2-c2ccccc2)sc(C)c1C	-3.0%	12.6µM*
CCOc1ccc(-c2cn3c(n2)sc2cc(C(=O)NCCCN4CCCCC4)ccc23)cc1	-1.6%	3.98µM*
COc1ccc(NC(=O)c2cc(S(=O)(=O)NCCC3=CCCCC3)ccc2F)cc1	0.1%	7.9%
CCCn1c(C)cc(-c2csc(N)n2)c1C	-7.8%	u
NC(CSS(=O)(=O)O)=N[C@@H]1C[C@H]2CC[C@@H]1C2	2.3%	6.5%
COC(=O)[C@@]1(Cc2ccccc2-c2ccco2)C=C[C@H](C)[C@@H](c2ccccc2)N1C(=O)C(F)(F)F	-2.2%	4.9%
Nc1ccc(-c2nc3ccc(N)cc3o2)cc1	20µM*	15.8µM*
O=C(Nc1nc2ccc(Cl)cc2s1)c1ccc(Br)o1	0.4%	20µM*
O=C(CN1CCN(c2ccccc2)CC1)Nc1nnc(-c2ccccc2)s1	-3.9%	-4.1%
O=C(Nc1nc(-c2ccccc2)c(-c2ccccc2)s1)c1ccc(S(=O)(=O)N2CCCC2)cc1	5.6%	u
Cc1nnc2c(Nc3cccc(O)c3)nc3ccccc3n12	-4.6%	0.3%
Cc1ccccc1-n1c(C)cc(/C=C2/C(=O)NC(=O)N(Cc3ccco3)C2=O)c1C	-8.4%	4.3%
COc1ccc(CNC(=O)c2cc(Nc3ccc(C)cc3C)nc3ccccc23)cc1	-10.5%	9.0%
Cc1cc(NC(=O)CS(=O)(=O)c2cn(Cc3ccccc3Cl)c3ccccc23)no1	-3.8%	25.1µM*
COC(=O)c1sc(-c2ccccc2)cc1NC(=O)Nc1ccccc1Cl	3.6%	10µM*
SMILES	Cruzain inh Det	Cruzain inh noDet
COc1ccc2c(=O)c3c(=O)n(Cc4ccco4)c(C(C)C)nc3oc2c1	u	31.6µM*
COc1ccc(NC(=O)c2cn(-c3ccccc3)nc2-c2ccc(C)cc2)cc1	-5.2%	-18.9%
Cc1nn(-c2ccc(N3CCCC3)nn2)c(C)c1CCC(=O)N1CCN(c2ccccc2F)CC1	-4.8%	3.6%
Cc1cccc(NC(=O)CSc2nnc(-c3ccco3)c(-c3ccco3)n2)c1C	28.2µM*	7.94µM*
Cn1c(=O)c2c(nc(-c3ccccc3)n2C)n(Cc2ccccc2)c1=O	-2.0%	20.5%
O=C(COc1ccc2c(c1)OCO2)Nc1ccc2c(c1)oc1ccccc12	-1.1%	10µM*
O=C(NCCc1nc2ccccc2[nH]1)c1ccco1	-24.1%	12.6µM*
COc1ccccc1OCCN1CSC(=S)N(C)C1	u	20µM*
CN(C)S(=O)(=O)c1ccc(C(=O)NCCSc2c(-c3ccc(Br)cc3)[nH]c3ccccc23)cc1	0.5%	25.1µM*
CCn1cnc2c(Nc3cccc(Cl)c3)nc(N[C@@H]3CCCC[C@@H]3N)nc21	-4.1%	8.6%
CC(=O)c1ccc(NC(=O)c2nc(-c3ccccc3)n(-c3ccc(Cl)cc3)n2)cc1	-4.9%	12.6µM*
CCNc1ncc2nc(-c3ccc(Cl)cc3)c(=O)n(-c3ccc(OC)cc3)c2n1	-3.8%	-7.8%
Clc1ccc(CSCCc2ccncc2)cc1Cl	-5.4%	2.0%
C/C(=N\N=C1/NC(=O)C(C)S1)c1ccc([N+](=O)[O-])cc1 (stereo not given)	25.1µM*	15.8µM*
O=C1N/C(=C/c2cccn2-c2ccc(F)cc2)C(=O)N1Cc1ccccc1F	-10.9%	u
Clc1ccc(-c2csc(=Nc3ccccc3)n2Cc2ccc3c(c2)OCO3)cc1	-3.4%	3.4%

Screens deposited in PubChem by National Center for Advancing Translational Sciences (NCATS).
